# The OligoGym collection
# Biological target: SCAF4
# Experiment: pooled miR-30 sensor sort-seq; sequence = guide strand
# Settings: shRNA
# Note: reference of the scale not given here.
row,Sequence,sensor-assay potency score (higher = more potent)
1,TTAGTGATGAGAATCATCTTGG,0.534
2,TTGTTCTACTTCCATTTCCTGC,-0.925
3,TAACTGAGCTGTGATAGCCTGA,-0.339
4,TTTCTTGAGATCGAGATCGGGG,-0.563
5,TTGAGTTGTCTGAAACAGCTGA,0.384
6,TTTAATAGCAGCTTTAGTGATG,-0.529
7,TTACACTTTTTGATGAACTTTT,-0.768

# Biological target: SCAPER
# Experiment: as above
# Settings: shRNA
row,Sequence,sensor-assay potency score (higher = more potent)
1,TTGAGTGTAATTCTCCTTGGGA,0.0508
2,ATAATCTGCAAGGACATCGTTC,-0.342
3,TAAACATTGATTGCATTGCAGA,-1.19
4,TTCTTTATCACTGTCATCCTTT,0.0905
5,TTTTCTTCCATCATCCTGCGTC,0.186
6,TTACATTCGACCACACTCTGAT,0.939
7,TTAACAATTCTTCTACACGGGC,-0.521
8,TTCATCTGGAACATAAACCGTC,0.155
9,TTGAGCATCTGTCTTCTCTAGC,-0.0428
10,TTGATCTAGCAATTCTTCCTTC,0.245
11,TTATTTTACAGTCCACTGCAGT,-0.733
